Assay outcomes deposited in PubChem by National Center for Advancing Translational Sciences (NCATS).
Rows were chosen to be rich in hits. Some 2.8% of all compounds tested hit in one or more screens of this group.
TGFb SMAD3 inh: TGF-b pathway inhibition. AID 588855. HepG2 CAGA-GFP TGF-b/SMAD3 reporter, GFP fluorescence, 18 h; TGF-beta stimulated, 500 pg/mL final. Potency, µM (highest dose often 46.1 µM), for the others: top-dose activity, negative = inhibition, usual class: inhibitors. 410,000 tested, 1.2% active; also: potency is read from the fitted curve at half-maximal effect; % is scaled to controls: 0 for no effect and ±100 for the full control effect; nearly all actives have a fitted effect of over 65% in size
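TGF-beta reporter screen: HEPG2 CAGA-GFP, 1% FBS, 500 pg/mL TGF-beta final, 18 h; per-cell GFP summed per well; curves fitted and categorized by class.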
Six1-Eya2 inh: inhibitors of human Six1/Eya2 interaction; Q15475+O00167; AlphaScreen GST-Six1/His-Eya2 binding, biochemical; active compounds read low; activity change, % (concentration not given with the values); 360,000 tested, 0.56% active; AID 651725; in the data active = activity change below about -65%; inconclusive = mostly about -30% to -63%; also: % is scaled to controls: 0 for no effect and ±100 for the full control effect
Target sequence (O00167 whole entry, looked up): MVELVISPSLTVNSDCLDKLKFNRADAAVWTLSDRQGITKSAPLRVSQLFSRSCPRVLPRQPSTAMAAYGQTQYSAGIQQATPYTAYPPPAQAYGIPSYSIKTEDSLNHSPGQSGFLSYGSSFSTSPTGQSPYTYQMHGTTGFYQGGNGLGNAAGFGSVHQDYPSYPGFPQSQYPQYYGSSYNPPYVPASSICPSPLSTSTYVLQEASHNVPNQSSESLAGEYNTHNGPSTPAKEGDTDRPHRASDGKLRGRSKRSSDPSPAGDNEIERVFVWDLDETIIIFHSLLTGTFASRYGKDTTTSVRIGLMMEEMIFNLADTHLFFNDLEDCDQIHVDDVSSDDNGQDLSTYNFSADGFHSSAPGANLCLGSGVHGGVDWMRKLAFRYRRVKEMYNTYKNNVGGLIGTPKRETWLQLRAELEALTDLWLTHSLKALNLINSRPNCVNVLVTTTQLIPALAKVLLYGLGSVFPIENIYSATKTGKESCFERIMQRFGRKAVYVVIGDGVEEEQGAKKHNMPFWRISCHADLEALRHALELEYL
Target sequence (Q15475 whole entry, looked up): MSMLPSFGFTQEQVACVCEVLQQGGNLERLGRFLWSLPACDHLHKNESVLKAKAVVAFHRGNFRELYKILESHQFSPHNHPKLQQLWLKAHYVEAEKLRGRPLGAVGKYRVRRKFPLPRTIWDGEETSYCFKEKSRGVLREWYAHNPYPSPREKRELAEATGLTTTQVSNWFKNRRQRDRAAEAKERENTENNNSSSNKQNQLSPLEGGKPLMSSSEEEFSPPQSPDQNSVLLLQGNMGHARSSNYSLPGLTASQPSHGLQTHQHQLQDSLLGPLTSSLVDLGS
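AlphaScreen with GST-Six1 and His-Eya2 (5X mix: 250 nM and 500 nM), glutathione donor and nickel acceptor beads; buffer 50 mM Tris pH 8.0, 300 mM NaCl, 1 mM TCEP; 1 h at 37 C in the dark.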
ATXN viability: reduces viability in counter-screen for ATXN expression inhibitors; S2 cells (HEK-293 line with an ATXN2-luciferase reporter) viability, CellTiter-Fluor protease fluorescence, 24 h; Potency, µM (top dose mostly 56.7 µM), actives largely listed as cytotoxic; 400,000 tested, 0.49% active; also: potency is read from the fitted curve at half-maximal effect; nearly all actives have a fitted effect of over 40% in size
HepG2 tox-1: kills HepG2 cells in TGF-b inhibitor counter-screen; HepG2 CAGA-GFP viability, ATP luminescence, 18 h; AID 588856; Potency, µM (titrated, usually from 46.1 µM), inactives show at the highest dose activity change, negative = cytotoxicity, most hits filed as cytotoxic; 410,000 tested, 0.76% active; also: potency is read from the fitted curve at half-maximal effect
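CellTiter-Glo luminescence gave cytotoxicity after 18 hours at 37 degrees C. The cells were HepG2 CAGA-GFP in 1% FBS DMEM, stimulated with 500 pg/mL TGF-beta after compound addition. %Activity was normalised to no-cell wells (complete cell-killing) and DMSO (no toxicity), and curves were fitted and classified.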
CtBP-E1A inh: inhibitors of CtBP/E1A interaction. activity change, % (test concentration not listed). AlphaScreen GST-E1A/His-CtBP binding, 1536-well; active compounds read low. 340,000 tested, 0.49% active; in the data active = activity change below about -65%; inconclusive = mostly about -30% to -63%; also: % is scaled to controls: 0 for no effect and ±100 for the full control effect
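In 5 uL wells, 23 nL compound meets equimolar GST-E1A and His-CtBP (5X stock 125 nM each) for 2 h, 37 °C. Beads (5X, 50 ug/mL) then 1 h, 37 °C, dark.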
ATXN2 expr inh: ATXN2 expression inhibition; HEK-293 ATXN2-luciferase reporter, luminescence, 24 h; Potency, µM (titrated, usually from 57 µM), for inactives: top-dose activity change, negative = inhibition, actives largely listed as inhibitors; AID 1745845; 360,000 tested, 0.72% active; also: potency is read from the fitted curve at half-maximal effect; % is scaled to controls: 0 for no effect and ±100 for the full control effect; nearly all actives have a fitted effect of over 55% in size
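ATXN2-luciferase reporter cells (luciferase flanked by upstream and downstream ATXN2 gene portions) were treated 24 h at 37 °C with compounds at up to 57 uM. SteadyGlo luminescence gave expression; GF-AFC fluorescence gave viability.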
TGFb confirm: TGF-b pathway inhibition, cherry-pick retest; 1,600 tested, 63% active; HepG2 CAGA-GFP TGF-b reporter, GFP fluorescence, 18 h; cells stimulated with TGF-beta, 500 pg/mL; Potency, µM (titrated, usually from 46.1 µM), without a hit: top-dose activity, negative = inhibition, hits mostly inhibitors; AID 720534; shares compounds with TGFb SMAD3 inh; also: potency is read from the fitted curve at half-maximal effect; % is scaled to controls: 0 for no effect and ±100 for the full control effect; nearly all actives have a fitted effect of over 65% in size
HepG2 tox-2: toxic to HepG2 cells in TGF-b counterscreen; HepG2 CAGA-GFP viability, ATP luminescence, 18 h; cells stimulated with TGF-beta, 500 pg/mL; Potency, µM (series often up to 46.1 µM), without a hit: top-dose activity, negative = cytotoxicity, most hits filed as inhibitors; 1,600 tested, 27% active; shares compounds with TGFb SMAD3 inh; also: potency is read from the fitted curve at half-maximal effect; % is scaled to controls: 0 for no effect and ±100 for the full control effect; nearly all actives have a fitted effect of over 70% in size
CCL64 TGFb inh: orthogonal confirmation of TGF-b inhibitors in CCL64 cells. shares compounds with TGFb SMAD3 inh. CCL64 CAGA-GFP reporter, TGF-b stimulated, GFP fluorescence, 18 h. Potency, µM (highest dose often 46.1 µM), for the others: at the top dose activity, negative = inhibition, hits mostly inhibitors. 1,600 tested, 41% active; also: potency is read from the fitted curve at half-maximal effect; nearly all actives have a fitted effect of over 65% in size
COP TGFb inh: TGF-b inhibition validated with COP promoter | shares compounds with TGFb SMAD3 inh | HepG2 COP-GFP TGF-b reporter, GFP fluorescence, 18 h; cells stimulated by added recombinant TGF-beta | Potency, µM (doses to about 46.1 µM), for inactives: at the top dose activity, negative = inhibition, hits mostly inhibitors | 1,600 tested, 3% active | AID 720537; also: potency is read from the fitted curve at half-maximal effect; nearly all actives have a fitted effect of over 70% in size
An asterisk follows results filed as active; i = inactive; ? = inconclusive; · = no result given. Unless noted, calls follow the shape of the dose curve; as a rule, active = well fitted curve in the direction sought with a large enough effect; inconclusive = small, poorly fitted or top-dose-only effect, or another doubt; inactive = no such curve, though single readings can be large; an effect the other way counts as inactive or inconclusive.

SMILES	TGFb SMAD3 inh	Six1-Eya2 inh	ATXN viability	HepG2 tox-1	CtBP-E1A inh	ATXN2 expr inh	TGFb confirm	HepG2 tox-2	CCL64 TGFb inh	COP TGFb inh
O=C(O)c1ccc(CSc2nc3ccccc3c(=O)n2-c2ccccc2)cc1	5%	1	?	-19%	·	·	·	·	·	·
COc1cccc(-c2cnc3c(NC=O)cc(-c4cccc(NC(C)=O)c4)cn23)c1	7.1µM*	-25	i	-3%	-30	-39%	5.8µM*	?	15µM*	56%
COc1ccc2c(c1)OC[C@H]1[C@H]2N2C(=O)CN(Cc3ccc(Cl)cc3)C(=O)[C@@]2(C)[C@H]1c1ccccc1	5µM*	9	i	-25%	15	0%	?	-4%	-1%	0%
CN(C)c1cccc(C(=O)NCC2Cc3cccc(-c4cncnc4)c3O2)c1 (stereo not drawn)	·	·	i	·	·	·	·	·	·	·
Cc1sc2ncnc(N3CCC(C(=O)Nc4nc(-c5cccs5)cs4)CC3)c2c1C	?	-12	?	-1%	8	41%	7.3µM*	?	?	27%
O=C(NC(=S)Nc1ccc(Br)c(Cl)c1)C1CC1	1.6µM*	-1	i	-35%	-6	12%	0.82µM*	2.1µM*	?	35%
C=CC[N@@+]12CC[C@@]34c5ccccc5N5/C=C6/[C@H]7C[C@H]8[C@@]9(CC[N@@+]8(CC=C)C/C7=C/CO)c7ccccc7N(/C=C(/[C@@H](C[C@@H]31)/C(=C\CO)C2)[C@H]54)[C@@H]69	·	·	i	·	·	·	·	·	·	·
Cc1cccc(/C=C/C(=O)c2ccc([N+](=O)[O-])o2)c1	2.2µM*	-1	10µM*	10µM*	0	10µM*	3.3µM*	5.2µM*	2.1µM*	?
COc1ccc(C2=NNC(=Nc3cc(S(=O)(=O)N(C)C)ccc3C)SC2)c(OC)c1	?	-26	?	-30%	-19	·	?	?	?	28%
Nc1cc2[nH]c(=O)c3ccccc3c2cc1Br	0.32µM*	-21	i	-21%	5	1%	?	1.5µM*	7%	59%
CCOC(=O)c1ccc2c(c1)nc(C1CCN(S(=O)(=O)c3cccs3)CC1)n2CC	?	0	?	-17%	8	?	?	?	-10%	25%
CCOc1ccccc1OCC1CNCCO1 (stereo not drawn)	·	·	i	·	·	3%	·	·	·	·
COc1ccc(/C=C/C(=O)c2ccccc2)cc1Cn1nnc2ccccc21	8.9µM*	-6	·	-17%	10	?	6.5µM*	23µM*	23µM*	0%
O=C(c1cccc(N2CCCC2=O)c1)N1CCN(c2ccccc2)CC1	-4%	-4	i	9%	3	8%	·	·	·	·
CC(C)(C)c1ccc(Cn2nnc3c(=O)[nH]c(C4CCN(C(=O)c5ccco5)CC4)nc32)cc1	13µM*	-14	i	-20%	3	-19%	18µM*	?	-21%	4%
O=C1NC(Cc2ccc(O)cc2)c2nc3ccc(Cl)cc3c(=O)n2-c2cc3ccccc3cc21 (stereo not drawn)	7.9µM*	-8	?	13%	-6	?	8.2µM*	?	5.8µM*	45%
O=C(CN1C(=O)CCc2cc(S(=O)(=O)N3CCOCC3)ccc21)NCc1ccc(Cl)cc1	-12%	·	i	-3%	·	9%	·	·	·	·
COc1cc(=O)n2c(c1C(=O)N(C)Cc1cscn1)CCN(C(=O)c1ccc(C)c(C)c1)CC2	·	·	i	·	·	·	·	·	·	·
COc1cc(CNC(=O)CCCCC=CC(C)C)ccc1O	·	·	·	·	·	7%	·	·	·	·
CSc1nnc(NC(=O)c2nc(S(=O)(=O)Cc3ccccc3F)ncc2Cl)s1	?	-21	?	-60%	-2	-20%	·	·	·	·
Cc1cc(C)cc(OCCSc2nc3ccc(NC(=O)c4cccs4)cc3s2)c1	-33%	·	i	-18%	·	-13%	·	·	·	·
O=C(/C=C/c1ccc(F)cc1)Nc1nc2n(n1)C(c1ccc(Cl)cc1)C=C(c1ccccc1)N2 (stereo not drawn)	-24%	·	i	-31%	·	0%	·	·	·	·
CCn1nc(C(=O)OC(C(=O)c2c[nH]c3ccccc23)c2ccccc2)c2ccccc2c1=O (stereo not drawn)	11µM*	-6	i	-26%	-19	8%	21µM*	-18%	?	-17%
Cc1ccc(-n2nnnc2Sc2ccc(S(=O)(=O)NCCN(C)C)cc2[N+](=O)[O-])cc1	1.6µM*	12	?	8.9µM*	0	?	7.3µM*	21µM*	5.8µM*	?
O=C(Nc1ccc(NC(=O)c2cccs2)cc1)c1ccc(Cl)cc1	-9%	·	i	-34%	·	5%	·	·	·	·
Cc1cc2ncn(/N=C/c3ccc([N+](=O)[O-])s3)c2cc1C	0%	5	i	-29%	-8	-18%	·	·	·	·
CCOC(=O)C1=C[C@@H](C(C)(C)C)N(S(=O)(=O)c2ccc(C)cc2)[C@H]1c1ccccc1	?	4	i	-25%	8	-11%	·	·	·	·
COCC1CCCN(Cc2ccc3c(c2)CN(C(=O)c2ccc(OC)nc2OC)CCO3)C1 (stereo not drawn)	·	·	i	·	·	·	·	·	·	·
CCC[C@H]1NC(=O)[C@H](C)N(C)C(=O)C(C)(C)C(=O)C(C)NC(=O)[C@H](Cc2ccc(OC)cc2)N(C)C(=O)[C@H](C(C)C)N(C)C(=O)CNC(=O)[C@H](CC(C)C)N(C)C(=O)CNC(=O)[C@H]([C@@H](C)CC)OC(=O)[C@H]1C (stereo partly drawn)	1.1µM*	6	?	-7%	1	?	0.37µM*	?	0.29µM*	96%
